From the supplement of paper PMC6607015
Structures can show the parent of a compound that is named as a salt.

Key:
Conditions in all cases: compound concentration in added solution (µM; 5 µl added to 20 µl cells): 10; 18 h
[1] = system: A431; experiment: LBPA endosome anti-LBPA integrated intensity (sum per cell), Z-score; higher = more LBPA staining
Method in brief: (§1)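 Duplicate 384-well imaging plates were prepared with 5 µl of 10 µM compound solution per well, and 3,500 HeLa MZ or A431 cells in 20 µl were added on top. Following 18 h of incubation and fixation in 4% PFA, cells received 6C4 anti-LBPA antibody, filipin, propidium iodide and CellTracker green. Four images per well at 20× were segmented in MetaXpress to yield per-cell integrated LBPA or filipin intensity, whole-cell or within LBPA endosomes. These intensities are reported as Z-scores normalised in AcuityXpress.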

[2] = system: HeLa MZ; experiment: as above
Method in brief: as §1

[3] = system: A431; experiment: whole-cell filipin (free cholesterol) integrated intensity, Z-score; higher = more cholesterol staining
Method in brief: as §1

[4] = system: HeLa MZ; experiment: as above
Method in brief: as §1

[5] = system: A431; experiment: filipin (cholesterol) integrated intensity within LBPA endosomes, Z-score; higher = more cholesterol in LBPA endosomes
Method in brief: as §1

[6] = system: HeLa MZ; experiment: as above
Method in brief: as §1

SMILES | LBPA endosome anti-LBPA integrated intensity (z-score) [1] | LBPA endosome anti-LBPA integrated intensity (z-score) [2] | whole-cell filipin (z-score) [3] | whole-cell filipin (z-score) [4] | filipin (z-score) [5] | filipin (z-score) [6]
O=c1[nH]c2ccccc2n1CCCN1CCC(n2c(=O)[nH]c3cc(Cl)ccc32)CC1 [Domperidone] | 2.25 | 1.92 | 2.16 | 2.38 | 2.09 | 2.01
CC[C@@H](CO)NC(=O)[C@@H]1C=C2c3cccc4[nH]cc(c34)C[C@H]2N(C)C1 [Methylergometrine maleate] | -0.539 | -1.25 | -0.649 | -0.308 | -0.495 | -0.637
CCOC(=O)c1cncn1[C@H](C)c1ccccc1 [Etomidate] | -0.611 | -1.14 | -0.618 | -0.784 | -0.487 | -0.672
CC(=O)NC1CCSC1=O (racemic) [N-Acetyl-DL-homocysteine Thiolactone] | -0.475 | -0.898 | -0.462 | -0.0159 | -0.405 | -0.461
c1ccc2nc(N3CCNCC3)ccc2c1 [Quipazine dimaleate salt] | -0.64 | 0.00535 | -0.594 | -0.241 | -0.575 | -0.45
CCC(C)C1O[C@]2(C=C[C@@H]1C)C[C@@H]1CC(C/C=C(\C)[C@@H](OC3C[C@H](OC)[C@@H](OC4C[C@H](OC)[C@@H](O)[C@H](C)O4)[C@H](C)O3)[C@@H](C)/C=C/C=C3\COC4[C@H](O)C(C)=CC(C(=O)O1)[C@]34O)O2 (stereo partly drawn) [Avermectin B1a] | -0.178 | 0.136 | -0.0649 | 0.727 | -0.285 | -0.0937
CN1[C@@H]2C[C@@H](OC(=O)[C@H](CO)c3ccccc3)C[C@H]1[C@@H]1O[C@@H]12 [Scopolamine hydrochloride] | -0.422 | -0.0951 | -0.247 | 0.118 | -0.45 | -0.0653
C#C[C@]1(O)CC[C@H]2[C@@H]3CCC4=CC(=O)CCC4=C3C=C[C@@]21CC [Gestrinone] | -0.489 | -0.347 | 0.15 | 0.634 | -0.436 | -0.437
C#C[C@]1(O)CC[C@H]2[C@@H]3CCC4=CC(=O)CC[C@]4(C)[C@H]3CC[C@@]21C [Ethisterone] | -0.369 | -0.214 | -0.635 | -1.08 | -0.449 | -0.685
C[C@]12CC[C@H](O)C[C@@H]1CC[C@@H]1[C@@H]2CC[C@]2(C)C(=O)CC[C@@H]12 [Epiandrosterone] | 1.56 | 0.767 | 2.3 | 2.67 | 2.15 | 1.85
COP(=O)(OC)C(O)C(Cl)(Cl)Cl (stereo not drawn) [Trichlorfon] | -0.479 | -0.711 | -1.16 | -1.48 | -0.56 | -0.592
CN1[C@@H]2CC[C@H]1C[C@@H](OC(=O)[C@H](CO)c1ccccc1)C2 [Hyoscyamine (L)] | -0.717 | -1.24 | -0.954 | -0.599 | -0.664 | -0.33
CCN(C)C(=O)Oc1cccc([C@H](C)N(C)C)c1 [Rivastigmine] | -0.438 | -0.457 | 0.162 | 1.82 | -0.375 | -0.164
CC(C)(C)NCC(O)c1ccccc1Cl (stereo not drawn) [Tulobuterol] | -0.101 | 1.38 | 0.203 | 0.36 | -0.334 | -0.0322
COc1ccc(OC)c(C(O)C(C)N)c1 (stereo not drawn) [Methoxamine hydrochloride] | -0.442 | 0.415 | -0.614 | -0.834 | -0.515 | -0.513
O=[N+]([O-])O[C@H]1CO[C@H]2[C@@H]1OC[C@H]2O[N+](=O)[O-] [Isosorbide dinitrate] | -0.547 | -1 | -0.426 | -0.655 | -0.496 | -0.471
C[C@@H]1CN([C@H]2CC[C@](C#N)(c3ccc(F)cc3)CC2)CC[C@]1(C(=O)O)c1ccccc1 [Levocabastine hydrochloride] | -0.412 | -0.243 | -0.194 | -0.189 | -0.388 | -0.461
C[C@]12CC[C@H]3[C@@H](CCC4=CC(=O)CC[C@@H]43)[C@@H]1CC[C@@H]2O [Nandrolone] | -0.352 | 0.296 | -0.14 | -0.437 | -0.296 | -0.508
C[C@]12CC[C@@H](O)C[C@H]1CC[C@@H]1[C@@H]2CC[C@]2(C)C(=O)CC[C@@H]12 [3-alpha-Hydroxy-5-beta-androstan-17-one] | -0.153 | 1.16 | 0.209 | 0.519 | -0.175 | -0.161
O=[N+]([O-])c1cc([As](=O)(O)O)ccc1O [Roxarsone] | -0.422 | -1.01 | 0.39 | 0.562 | -0.281 | -0.327
CN1CCN(C(=O)OC2c3nccnc3C(=O)N2c2ccc(Cl)cn2)CC1 (stereo not drawn) [Zopiclone] | -0.313 | -0.4 | -0.601 | -0.164 | -0.406 | -0.296
CCCC(C)C1(CC)C(=O)NC(=O)NC1=O (stereo not drawn) [Pentobarbital] | -0.683 | -1.58 | -0.881 | -0.632 | -0.553 | -0.624
CC(C)(N)Cc1ccccc1 [Phentermine hydrochloride] | -0.333 | 0.854 | 0.392 | 0.563 | -0.29 | -0.0575
S=C(NC1CCCCC1)N1CCC(c2cnc[nH]2)CC1 [Thioperamide maleate] | 2.17 | 2.24 | -0.0418 | 0.0454 | 0.0582 | 0.431

SMILES | LBPA endosome anti-LBPA integrated intensity (z-score) [1] | LBPA endosome anti-LBPA integrated intensity (z-score) [2] | whole-cell filipin (z-score) [3] | whole-cell filipin (z-score) [4] | filipin (z-score) [5] | filipin (z-score) [6]
C=C1C[C@@H]2[C@H](CC[C@]3(C)C(=O)CC[C@@H]23)[C@@]2(C)C=CC(=O)C=C12 [Exemestane] | -0.59 | 0.401 | -0.0622 | -0.2 | -0.537 | -0.552
CC(=O)O[C@H]1C[C@@H]2CC[C@@H]3[C@H](CC[C@@]4(C)[C@H]3C[C@H]([N+]3(C)CCCCC3)[C@@H]4OC(C)=O)[C@@]2(C)C[C@@H]1[N+]1(C)CCCCC1 [Pancuronium bromide] | -0.551 | -0.744 | 0.0171 | -0.166 | -0.527 | -0.532
CCN(C(C)=O)c1cccc(-c2ccnc3c(C#N)cnn23)c1 [Zaleplon] | -0.486 | -0.0487 | -0.573 | -0.909 | -0.493 | -0.507
CC(=O)OC1CN2CCC1CC2 (stereo not drawn) [Aceclidine Hydrochloride] | -0.622 | -1.07 | -0.642 | 0.0664 | -0.61 | -0.54
O=c1[nH]oc2c1CCNC2 [THIP Hydrochloride] | -0.526 | -1.24 | -0.151 | -1.07 | -0.413 | -0.582
C[C@@]12N[C@@H](Cc3ccccc31)c1ccccc12 [(-)-MK 801 hydrogen maleate] | -0.405 | 0.615 | -0.428 | -0.298 | -0.407 | -0.347
COc1ccc(CN2CCNCC2)c(OC)c1OC [Trimetazidine dihydrochloride] | -0.479 | 0.3 | -0.53 | -0.184 | -0.484 | -0.365
O=c1c2ccccc2[se]n1-c1ccccc1 [Ebselen] | -0.435 | -0.608 | -0.31 | -0.0059 | -0.372 | -0.243
O=[N+]([O-])O[C@@H]1CO[C@H]2[C@@H]1OC[C@@H]2O [Isosorbide mononitrate] | -0.416 | -0.118 | 0.0855 | -0.408 | -0.35 | -0.464
NCC1(CC(=O)O)CCCCC1 [Gabapentin] | -0.54 | -0.377 | -0.349 | -0.476 | -0.52 | -0.627
C[C@]12CC[C@@H](O)C[C@@H]1CC[C@@H]1[C@@H]2CC[C@]2(C)C(=O)CC[C@@H]12 [Androsterone] | -0.387 | -0.552 | -0.613 | -0.395 | -0.241 | -0.291
CC[N+]1(C)CCCC(OC(=O)C(O)(c2ccccc2)c2ccccc2)C1 (stereo not drawn) [Pipenzolate bromide] | -0.28 | 0.585 | -0.135 | 0.198 | -0.297 | -0.211
CCn1cc(C(=O)O)c(=O)c2cc3c(cc21)OCO3 [Oxolinic acid] | -0.55 | -0.225 | -0.848 | -0.638 | -0.512 | -0.645
Clc1ccc(C(OCCN2CCCCC2)c2ccccc2)cc1 (stereo not drawn) [Cloperastine hydrochloride] | 3.12 | 1.44 | 1.35 | -0.495 | 2.83 | 0.777
CN1CCC2(C)c3cc(O)ccc3N(C)C12 (single isomer, unassigned; (-)) [(-)-Eseroline fumarate salt] | -0.298 | 0.682 | 0.444 | -0.261 | -0.415 | -0.33
COc1ccc2c(c1)[C@]13CCCC[C@@H]1[C@H](C2)N(C)CC3 [Dextromethorphan hydrobromide monohydrate] | -0.375 | 0.494 | -0.0383 | 0.286 | -0.149 | 0.237
C[C@H](N)[C@H](O)c1ccc(O)c(O)c1 [Levonordefrin] | -0.29 | -0.019 | 0.247 | 0.753 | -0.427 | -0.337
CC(=O)O[C@H]1CC[C@@]2(C)C(=CC[C@@H]3[C@@H]2CC[C@]2(C)C(=O)CC[C@@H]32)C1 [Dehydroisoandosterone 3-acetate] | -0.242 | -0.00203 | 0.0526 | 0.0333 | -0.136 | -0.214
CCC1(C)CC(=O)NC(=O)C1 [Bemegride] | -0.67 | -1.05 | -0.832 | -0.492 | -0.547 | -0.434
CC(C)(C)NCC(O)c1cc(Cl)c(N)c(Cl)c1 (stereo not drawn) [Clenbuterol hydrochloride] | 0.0925 | 0.441 | -0.358 | -0.387 | -0.383 | -0.295
NCC(O)c1ccc(O)cc1 (racemic) [(+,-)-Octopamine hydrochloride] | -0.262 | 0.0629 | -0.464 | -0.485 | -0.407 | -0.291
C[C@]12COC(=O)C[C@@H]1CC[C@@H]1[C@@H]2CC[C@@]2(C)[C@H]1CC[C@]2(C)O [Oxandrolone] | -0.386 | -0.00131 | -0.15 | -0.159 | -0.429 | -0.517
C[C@]12CCC(=O)C(O)=C1CC[C@@H]1[C@@H]2CC[C@]2(C)C(=O)CC[C@@H]12 [Formestane] | 1.1 | 1.9 | 2.53 | 2.23 | 2.1 | 1.15
C=CCN1CC[C@]23c4c5ccc(O)c4O[C@H]2C(=O)CC[C@@]3(O)[C@H]1C5 [Naloxone hydrochloride] | -0.497 | -0.128 | -0.72 | -1.07 | -0.454 | -0.503
